Among the data in the OligoGym collection are sensor-assay potency score (higher = more potent) values, retold here.
Further: reference of the scale not given here.

For one assay, the target named is ST8SIA1. Description: pooled miR-30 sensor sort-seq; sequence = guide strand. The settings on record: shRNA.
With TAAGTTGAATTGTCAATGGTGA, the sensor-assay potency score (higher = more potent) is -0.263.

TTTGCTTCATCTATTTGACGGC had a sensor-assay potency score (higher = more potent) of 0.566.

TGACAGTGTATAATAAACCCTC had a sensor-assay potency score (higher = more potent) of -0.586.

Consider TTGACAATCAGCAACACTTTTA, for which the sensor-assay potency score (higher = more potent) was -1.09.

As for TTGATTGGCACCAACATCTGAC, the sensor-assay potency score (higher = more potent) is -0.0698.

Regarding TTGTCCACAAATGTCTTTCTGG, the sensor-assay potency score (higher = more potent) is -0.546.

For TAAGACGTTGTCATAGTAGTGG, the sensor-assay potency score (higher = more potent) amounted to 0.604.

Sequence TAGCTGTCACTAACTGACTTTT had a sensor-assay potency score (higher = more potent) of -1.28.

As for TTTGATTGGCACCAACATCTGA, the sensor-assay potency score (higher = more potent) is -0.123.

Sequence TTTGTTTCCTGAACGCTCTGGC showed a sensor-assay potency score (higher = more potent) of 0.807.

TTAGCTGTCACTAACTGACTTT: the sensor-assay potency score (higher = more potent) turned out to be 0.0924.

For another assay, the target named is ST8SIA4. The description is as above. The note with it: shRNA.
On to TTAACTACAGAAAATATCGGTC, for which the sensor-assay potency score (higher = more potent) was 0.169.

Consider TTTAACTACAGAAAATATCGGT, for which the sensor-assay potency score (higher = more potent) is 0.525.

As for TTGAAATTAATCATCTCTGTTT, the sensor-assay potency score (higher = more potent) came out at 0.14.

TTCTATTTGAATAACAAGGGGA returned a sensor-assay potency score (higher = more potent) of -0.346.

TCTTTTGATAGGAACTTTGTTG registered a sensor-assay potency score (higher = more potent) of -0.556.

Sequence TACATGAGAAGACCTGTGCTGG showed a sensor-assay potency score (higher = more potent) of -0.695.

As for TTATGTAGCACATTTAATGTTT, the sensor-assay potency score (higher = more potent) is -0.574.

TTGACCACTGACACATCTCGTT gave a sensor-assay potency score (higher = more potent) of 0.237.

The sequence ATTGTGACTGTCAATCTCCTTT displayed a sensor-assay potency score (higher = more potent) of -0.228.

As to TTTCCAACCTTCTACATTGTGC, the sensor-assay potency score (higher = more potent) is -0.709.

As for TTTGATAGGAACTTTGTTGGTC, the sensor-assay potency score (higher = more potent) was 0.701.

The target in a further assay is STAC. The description is as above. The settings on record: shRNA.
Regarding TCTTGAAAGAAAGTGATCGTTT, the sensor-assay potency score (higher = more potent) was -0.172.

On to TTTATAGTCCTACTGCTGCTGC, for which the sensor-assay potency score (higher = more potent) was -0.661.

Regarding TACATTTCTTCTAAGATGCTGT, the sensor-assay potency score (higher = more potent) was 0.11.

TTGCAGTTTCATGTCTTCGCTG registered a sensor-assay potency score (higher = more potent) of 0.116.

TTTCATGTCTTCGCTGTTGGTT gave a sensor-assay potency score (higher = more potent) of 0.0863.

Consider TATGTAAACACGCTGTTGCTGC, for which the sensor-assay potency score (higher = more potent) was -0.123.

TTGTACAAGGCAACATAGGTGT came in with a sensor-assay potency score (higher = more potent) of -0.164.

The sequence TTCCAAATCTTCATTCTCCTGT had a sensor-assay potency score (higher = more potent) of 0.665.

TTGTCAGCACTTTTGCTCCGTA came in with a sensor-assay potency score (higher = more potent) of -0.694.

In turn, TTCTTCTTCAGAACTCACGCAG returned a sensor-assay potency score (higher = more potent) of 0.0195.

In the case of TTTGTTGTAGTCTCTGAACAAA, the sensor-assay potency score (higher = more potent) is -1.36.

Regarding TTGTAGTCTCTGAACAAAGTTG, the sensor-assay potency score (higher = more potent) is -1.06.

For the next assay, the target named is STAP2. Described as above. The note with it: shRNA.
Sequence TTCCACGTAGCCTAGCACCTTC registered a sensor-assay potency score (higher = more potent) of -0.0469.

With TAGAAAGCTCTCATAGTAGTGT, the sensor-assay potency score (higher = more potent) turned out to be 0.706.

For the sequence TAGCCTAGCACCTTCTCGTAGT, the sensor-assay potency score (higher = more potent) was -0.174.

Take TTCTTCTCTAGAAAGCTCTCAT: the sensor-assay potency score (higher = more potent) was -0.00657.
